biological target: EID2B; assay: pooled miR-30 sensor sort-seq; sequence = guide strand; conditions: shRNA
Note: reference of the scale not given here.

| Sequence | sensor-assay potency score (higher = more potent) |
| --- | --- |
| TTCTATTGAATATTTACTGTTC | 0.0406 |
| TTGACATGACCACAAATTGTGA | -1.04 |
| TAAACTGGCACAGCCTGCCTGT | -0.54 |
| TCGCGGAACAACAGCTGCCGGT | -1.55 |
| TTTTCTTTCATCACTTAGGTTC | -0.263 |
| TTTTCTATTGAATATTTACTGT | -0.85 |
| TTTTTTCTCATATCTTTGCAAA | -1.11 |
| ATACTCGCGGAACAACAGCTGC | -1.3 |
| TATCTTTGCAAAACCATCCTTT | -0.0384 |
| TAAGTCAGAAGTGTCTTGGGAC | 0.252 |
| TAACTAAACTGGCACAGCCTGC | -0.861 |
| TTCCTGACAACTCTATTTCTTT | -0.963 |

biological target: EIF1; assay: as above; conditions: shRNA

| Sequence | sensor-assay potency score (higher = more potent) |
| --- | --- |
| TCAATTACAGTACCATTGCAGG | -1.4 |
| TTGGACAGTAGTAAGGGTCTTC | 0.328 |
| TAGTAAGGGTCTTCCTGCCGTT | -0.658 |
| TTTTATCGTAATCATCAGCGAT | -0.796 |
| TTATATGGATATAATCCTCAGT | -0.502 |

Source: the OligoGym collection
